HTR2A ag – mouse Htr2a agonists via beta-arrestin recruitment, primary screen, cell-based, luminescence. 5-hydroxytryptamine receptor 2A (Mus musculus), P35363. CHO-K1 mHTR2A beta-arrestin complementation; percent of 30 µM serotonin response. activation, % at 7.6 µM. 0.66% of 360,000 active;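 active = activation above a run cutoff, the mean activation of all tested compounds plus 3 SD, cut at about 14% in these data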
CRFBP-R2 block – antagonists of CRF-BP/CRF-R2 complex, primary screen, cell-based, HEK293, calcium dye fluorescence, uHTS; CRF-induced calcium fluorescence; inhibition, % at 11.8 µM; 0.59% of 350,000 active;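 active = inhibition of the ligand-induced calcium signal above about 50% at the single tested concentration, limit read from the data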
TLR4-MyD88 BLA – inhibitors of TLR4-MyD88 association in cells, primary screen, cell-based, HeLa CL3-4, BLA complementation, FRET ratio | HeLa CL3-4 TLR4/MyD88 BLA complementation | inhibition, % at 8.4 µM | 0.18% of 200,000 active; in the data active = inhibition above about 25%
Target sequence (O00206 whole entry, looked up): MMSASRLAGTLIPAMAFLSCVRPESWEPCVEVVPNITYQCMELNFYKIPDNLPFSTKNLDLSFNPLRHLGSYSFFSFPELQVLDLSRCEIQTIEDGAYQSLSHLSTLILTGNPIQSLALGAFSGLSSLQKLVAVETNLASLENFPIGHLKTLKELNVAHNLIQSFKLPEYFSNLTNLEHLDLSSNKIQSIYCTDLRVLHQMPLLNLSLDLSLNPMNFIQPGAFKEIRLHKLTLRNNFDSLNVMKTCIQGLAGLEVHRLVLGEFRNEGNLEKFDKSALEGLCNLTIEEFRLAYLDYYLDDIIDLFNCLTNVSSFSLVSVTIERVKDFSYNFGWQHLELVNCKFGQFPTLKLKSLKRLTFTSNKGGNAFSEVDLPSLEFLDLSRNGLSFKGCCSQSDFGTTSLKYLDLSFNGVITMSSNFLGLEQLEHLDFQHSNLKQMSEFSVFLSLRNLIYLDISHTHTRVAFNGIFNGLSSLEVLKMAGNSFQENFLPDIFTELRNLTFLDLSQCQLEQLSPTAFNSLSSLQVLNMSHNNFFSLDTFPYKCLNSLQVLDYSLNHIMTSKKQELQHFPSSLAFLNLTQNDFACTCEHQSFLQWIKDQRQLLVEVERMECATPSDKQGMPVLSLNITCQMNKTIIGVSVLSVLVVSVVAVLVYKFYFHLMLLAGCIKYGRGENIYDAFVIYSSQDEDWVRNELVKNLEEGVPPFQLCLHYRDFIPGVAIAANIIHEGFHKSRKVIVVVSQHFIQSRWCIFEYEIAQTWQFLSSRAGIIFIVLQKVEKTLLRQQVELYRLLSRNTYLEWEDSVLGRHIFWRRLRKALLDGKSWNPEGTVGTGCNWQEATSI
Target sequence (Q99836 whole entry, looked up): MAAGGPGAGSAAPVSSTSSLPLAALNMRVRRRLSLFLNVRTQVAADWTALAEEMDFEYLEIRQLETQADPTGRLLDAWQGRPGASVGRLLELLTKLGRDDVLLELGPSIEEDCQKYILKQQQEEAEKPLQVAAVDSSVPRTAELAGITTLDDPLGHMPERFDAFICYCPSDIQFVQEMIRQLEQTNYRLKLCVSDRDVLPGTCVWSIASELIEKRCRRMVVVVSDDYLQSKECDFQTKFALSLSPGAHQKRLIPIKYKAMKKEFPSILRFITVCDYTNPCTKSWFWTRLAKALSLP
NOD2-RIPK2 inh – NOD2-RIPK2 binding disruptors in cells, primary screen, fluorescence, CHO cells, BLA complementation; CCF4 ratio; 0.38% of 360,000 active; Receptor-interacting serine/threonine-protein kinase 2 (Homo sapiens), O43353; inhibition, % at 4.98 µM; AID 624267, 2012; in the data active = inhibition above about 21%
TLR9-MyD88 block – inhibitors of TLR9-MyD88 association in cells, primary screen, cell-based, CHO, BLA complementation, fluorescence. AID 504734, 2011. 0.21% of 340,000 active. Toll-like receptor 9 (Homo sapiens) + Myeloid differentiation primary response protein …. CCF4 FRET ratio. inhibition, % at 4.98 µM;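 active = inhibition above the mean over all tested compounds plus 3 SD, cut at about 21% in these data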
ABHD5 PLIN5 PPI – ABHD5-PLIN5 interaction inhibitors, primary screen, cell lysate, split luciferase complementation, luminescence; 0.78% of 360,000 active; Perilipin-5 (Homo sapiens) + 1-acylglycerol-3-phosphate O-acyltransferase ABHD5 (Homo …; Split G. princeps luciferase complementation, 4 h; inhibition, % at 4 µM;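 active = inhibition above the mean inhibition across every tested compound plus 3 SD, cut at about 22% in these data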
OPRM1 ag – OPRM1 agonists via beta-arrestin recruitment, confirmation, counter-screen for mouse HTR2A agonist project, cell-based, luminescence, single concentration. 5.3% of 2,300 active. U2OS OPRM1 beta-arrestin PathHunter; DMSO 0%, DAMGO 9.3 µM 100%. activation, % at 9.3 µM. shares compounds with HTR2A ag;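 active = mean activation above the mean of DMSO-only wells plus 3 SD, cut at about 0.5% in these data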
m5-HT2A ag conf – mouse HTR2A agonists, beta-arrestin recruitment, confirmation, cell-based, luminescence, CHO-K1 PathHunter, triplicate; shares compounds with HTR2A ag; DMSO 0%, 30 µM serotonin 100%; activation, % at 7.6 µM; 19% of 2,300 active;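 active = mean activation across triplicates above the hit threshold derived in the original primary screen, cut at about 15% in these data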
Numbers stand for hits; - = inactive; . = no result shown. Sampled rows, rich in hits. Any-hit rate of the full collection: about 2.4%.

SMILES	HTR2A ag	CRFBP-R2 block	TLR4-MyD88 BLA	NOD2-RIPK2 inh	TLR9-MyD88 block	ABHD5 PLIN5 PPI	OPRM1 ag	m5-HT2A ag conf
O=C(COc1ccccc1C(=O)O)Nc1cccc2ccccc12	16	-	.	-	-	-	-	-
Cc1nccn1-c1ccc(NC(=O)[C@H]2O[C@@H](n3ccc(N)nc3=O)[C@H](O)[C@@H]2O)cc1	-	.	.	-	.	-	.	.
O=C(NCc1ccc(Cl)nc1)c1csc([C@@H]2C[C@H](O)[C@@H](CO)O2)n1	-	.	.	-	.	-	.	.
COc1ccc(C(=O)N(C)C2CCCN(Cc3ccccc3F)C2)cc1OC (stereo not given)	17	-	.	-	-	-	-	-
COC(=O)C1=CN(Cc2ccc(OC)c(OC)c2)C=C(C(=O)OC)C1c1ccccc1F	17	-	.	-	-	-	-	-
COc1ccc2cc(C(=O)/C=C/c3cc(OC)c(OC)c(OC)c3)ccc2c1	-	-	.	-	-	-	.	.
CCOc1ccc(N2C(=O)CC(N(CCc3ccc(OC)cc3)C(=O)/C=C/C(=O)O)C2=O)cc1 (stereo not given)	16.8	-	-	-	-	-	-	-
Cc1ccc(F)cc1C(=O)N1CCCC(C)(C(=O)NS(=O)(=O)C2CC2)C1 (stereo not given)	-	.	.	-	.	-	.	.
C[C@@H]1CN([C@@H](C)CO)C(=O)c2cc(Br)cnc2O[C@H]1CN(C)C(=O)c1ccncc1	-	-	.	-	-	-	.	.
CCCCNC(=O)C[C@@H]1C[C@@]2(C(=O)OC)CCCCC=C2N(Cc2ccccc2)C1=O	-	.	.	-	.	-	.	.
CC1(C)N=C(N)N=C(N)N1c1cc(Cl)ccc1Cl	23	-	.	-	-	-	-	-
CC1CCN(CCCn2c(SCC(=O)Nc3ccccc3Cl)nc3ccccc3c2=O)CC1	43	-	-	-	-	-	-	24
CC(C)(C)NC(=O)C(c1ccnc2ccccc12)n1c(=O)c(-c2ccccc2)nc2ccccc21 (stereo not given)	-	.	.	-	.	-	.	.
C(=C\c1ccccc1)/CN1CCN(C(c2nnnn2-c2ccc3c(c2)OCCO3)C2CC2)CC1 (stereo not given)	15	.	.	-	.	-	-	51
Cc1ccc(NC(=O)CSc2nc3ccccc3c(=O)n2CCCN2CCCCC2)cc1Cl	30	-	-	-	-	-	-	-
COc1cc2c(cc1OC)CN(C(=O)C(C)(C)C)CC2	17	-	-	-	-	-	-	-
CCCCNC(=O)C1(C)CCC(=O)N1c1cc(C(C)(C)C)nn1C (stereo not given)	-	.	.	-	.	-	.	.
O=[N+]([O-])c1cccc(S(=O)(=O)NCCc2cn3ccccc3n2)c1	15.1	-	.	-	-	-	-	-
Cc1ccc(Cn2cc(CN(C)C3CN(Cc4cn(Cc5ccc(C)cc5)nn4)S(=O)(=O)C3)nn2)cc1 (stereo not given)	-	.	.	-	.	-	.	.
Cn1nnnc1N=N/C(=N/Nc1ccccc1)c1ccccc1	16	-	.	-	-	-	-	-
CC1(C(=O)Nc2ccc(Cl)cc2)Cc2c(-c3cccc(C(F)(F)F)c3)ccnc2O1 (stereo not given)	-	.	.	-	.	-	.	.
COc1cccc(-c2nc(-c3ccccn3)no2)c1	.	-	-	.	.	.	.	.
Cc1ccccc1CC(=O)N1CCN(S(=O)(=O)c2cccs2)CC1	16	-	.	-	-	-	-	-
O=C(NCc1cccc(C(F)(F)F)c1)c1ccc2sc([C@H]3C[C@H](O)[C@@H](CO)O3)nc2c1	-	.	.	-	.	-	.	.
CCn1c(CNC(=O)c2ccco2)nnc1SCC(=O)Nc1ccccc1Cl	-	-	.	-	-	-	.	.
SMILES	HTR2A ag	CRFBP-R2 block	TLR4-MyD88 BLA	NOD2-RIPK2 inh	TLR9-MyD88 block	ABHD5 PLIN5 PPI	OPRM1 ag	m5-HT2A ag conf
Cc1c(NC(=O)c2ccccc2NC(=O)COc2ccccc2)cccc1C(=O)O	17	-	.	-	-	-	-	-
Cc1cn([C@H]2C[C@H](O)[C@@H](/C=C/C(=O)NCCC(C)C)O2)c(=O)[nH]c1=O	-	.	.	-	.	-	.	.
COc1ccc(NC(=S)N2CCN(c3ccc4c(c3)C3CCN(C(=O)OCc5ccccc5)C4C3)CC2)c(OC)c1 (stereo not given)	-	.	.	-	.	-	.	.
CCC(=O)Nc1nc2c(s1)COc1ccccc1-2	18	-	-	-	-	-	-	-
O=c1cc(C(F)(F)F)nc(SCc2cccc3ccccc23)[nH]1	18	-	.	-	-	-	-	-
CCCC/C(O)=C1\C(=O)CCCC1=NCCc1c(C)[nH]c2ccc(OC)cc12	-	-	.	-	-	-	.	.
CCC(=O)c1ccc(OCC(=O)OCc2csc(CC(=O)Nc3ccccc3C)n2)cc1	19	-	.	-	-	-	-	-
COc1ccc2[nH]cc(CCNS(=O)(=O)c3ccc(NC(C)=O)cc3)c2c1	31	-	-	-	.	-	-	15
CCN(CCCNC(=O)C1CCCN(S(=O)(=O)c2cnc[nH]2)C1)c1ccccc1 (stereo not given)	17.6	-	-	-	-	-	-	-
COc1ccc(C=CC(=O)c2ccc(OC)c(OC)c2)cc1O	-	-	.	-	-	-	.	.
COc1ccccc1C=Cc1ccnc2ccccc12	-	-	.	-	-	-	.	.
Cc1ccc2c(C)c(C(=O)N3CCC(C(N)=O)(N4CCCCC4)CC3)oc2c1C	-	-	.	-	-	-	.	.
CCn1c(CNC(=O)c2ccco2)nnc1SCC(=O)Nc1cc(C)c(C)cc1Br	15	-	-	-	-	-	1.0	-
CCC/C(O)=C1\C(=O)CCCC1=NCCc1ccc(OCC)c(OCC)c1	15	-	-	-	-	-	-	-
CCOC(=O)[C@]12CCC=C1N(CCC1=CCCCC1)C(=O)[C@H](CC(=O)N1CCSCC1)C2	-	.	.	-	.	-	.	.
Nc1ncnc2[nH]c(=S)[nH]c12	17	-	.	-	-	-	-	-
O=C(CCCN1CCC(C(O)c2ccc(F)cc2)CC1)c1ccc(F)cc1 (stereo not given)	-	.	.	-	.	-	.	.
O=C(Nc1ccc(F)c(Cl)c1)c1cc(C2CCCN(S(=O)(=O)c3cccc4cccnc34)C2)on1 (stereo not given)	-	.	.	-	.	-	.	.
